In PubChem BioAssay AID1434 (Sanford-Burnham Center for Chemical Genomics, 2008):
Where “and” joins values, the source holds several entries; their conditions need not be identical. Equal values may be shown once. Among all 220,000 compounds or so, about 1,600 (0.73%) were called active. This is one part of a sample in which actives are shown more often than they occur.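 Rule for the calls: active = mean inhibition across duplicate retests at 20 µM reaching about 50% (limit read from the data); inactive = the rest, inconclusive results apart.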

Biological target: Runt-related transcription factor 1 (Homo sapiens) + Core-binding factor subunit beta (Homo sapiens) (UniProt Q01196+Q13951)
Sequence (Q01196 whole entry, looked up): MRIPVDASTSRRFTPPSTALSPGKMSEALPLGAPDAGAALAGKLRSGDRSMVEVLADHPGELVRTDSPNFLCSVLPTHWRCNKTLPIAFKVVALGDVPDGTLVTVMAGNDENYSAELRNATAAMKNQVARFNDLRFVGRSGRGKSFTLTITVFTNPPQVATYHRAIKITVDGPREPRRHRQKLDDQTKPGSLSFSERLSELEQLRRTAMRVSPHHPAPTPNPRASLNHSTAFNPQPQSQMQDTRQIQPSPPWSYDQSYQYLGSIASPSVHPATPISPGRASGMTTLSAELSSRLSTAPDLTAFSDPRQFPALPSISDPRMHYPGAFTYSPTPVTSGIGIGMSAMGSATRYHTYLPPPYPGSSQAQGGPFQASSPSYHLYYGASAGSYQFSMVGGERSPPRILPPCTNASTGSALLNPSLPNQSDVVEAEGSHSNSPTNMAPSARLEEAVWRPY
Sequence (Q13951 whole entry, looked up): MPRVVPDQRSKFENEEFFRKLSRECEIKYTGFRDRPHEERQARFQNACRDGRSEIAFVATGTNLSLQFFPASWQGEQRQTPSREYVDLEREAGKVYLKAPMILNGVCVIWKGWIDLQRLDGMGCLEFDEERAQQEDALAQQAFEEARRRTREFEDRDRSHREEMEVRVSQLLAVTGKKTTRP
Test: inhibitors of RUNX1 Runt–CBFb-SMMHC binding, primary screen, biochemical, FRET, Cerulean-Runt, Venus-CBFb-SMMHC, uHTS (AID 1434);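 note: 0% = DMSO wells and 100% = wells with excess untagged CBFb-SMMHC; inhibitors lower the FRET ratio by blocking Runt binding to CBFb-SMMHC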
Conditions: Cerulean-Runt/Venus-CBFb-SMMHC FRET ratio 530/480, 1 h, at 20 µM, stronger effect = higher value

## CCOC(=O)CCc1c(C)c(C#N)c2[nH]c3ccccc3n2c1=O
  inhibition: -6.1% (inactive)

## Cc1ccc(NC(=O)C2(N3CCC3=O)CCCCC2)cc1
  inhibition: 3.4% (inactive)

## N#CC1=C(N)N(c2ccccc2)C2=C(C(=O)CCC2)C1c1ccccc1 (centres undefined)
  inhibition: 29.5% (inactive)

## CCN1CCc2nc(NC(=O)c3cc(F)c(F)cc3Cl)sc2C1
  inhibition: 52.5% (active)
Retest duplicate average
  inhibition: 76.5%

## Cc1ccc(S(=O)(=O)NCCc2nnc3ccc(SCc4cccnc4)nn23)cc1
  inhibition: -6.7% (inactive)

## CCN1C(=O)/C(=C2/Sc3ccccc3N2CCCS(=O)(=O)O)SC1=S
  inhibition: 82.6% (active) and 93.8% (active)
Retest duplicate average
  inhibition: 113% and 124%

## CCC(C)NC(=O)c1c(N)n(/N=C/c2cccs2)c2nc3ccccc3nc12 (centres undefined)
  inhibition: -0.5% (inactive)

## N#CCc1ccc(OC(=O)c2cccnc2)cc1
  inhibition: 3% (inactive)

## COC(=O)C1=C(C)OC(N)=C(C#N)C1c1cc(OC)ccc1OC (centres undefined)
  inhibition: -18.1% (inactive)

## C/C(CC1CC(C)(C)OC1=O)=N/Nc1nc(-c2ccccc2)cs1 (centres undefined)
  inhibition: -0.6% (inactive)

## NC(=O)c1c(NC(=O)CSc2nc(N)cc(=O)[nH]2)sc2c1CCCC2
  inhibition: -8.6% (inactive)

## CC(=O)COc1ccc2c(-c3ccccc3)cc(=O)oc2c1
  inhibition: 3.8% (inactive)

## COc1cc(C(=O)N[C@@H](C)C(=O)NCc2ccco2)cc(OC)c1OC
  inhibition: -2.9% (inactive)

## Cc1cccc(NC(=S)NCc2ccc3[nH]c4c(c3c2)CCCC4)c1
  inhibition: -0.9% (inactive)

## COCCCNC(=S)NC(=O)c1ccc([N+](=O)[O-])cc1
  inhibition: 4.6% (inactive)

## O=c1oc2c(CN3CCCCC3)c(O)ccc2c2c1CCCCC2
  inhibition: 93.5% (active)
Retest duplicate average
  inhibition: 148%

## CCc1ccc(NC(=O)Nc2ccncc2)cc1
  inhibition: -0.3% (inactive)

## CC(C)c1cc(NCc2ccccn2)n2c(nc3ccccc32)c1C#N
  inhibition: 29.3% (inactive)

## CC(C)Oc1c(Br)cc(Br)cc1/C=N/NC(N)=S
  inhibition: -0.8% (inactive)

## c1ccc(-n2cccc2)c(N2CCCCC2)c1
  inhibition: -0.7% (inactive)

## CCN(CC)c1nc(-c2ccccc2)cc(C(F)(F)F)c1C#N
  inhibition: 130% (active)
Retest duplicate average
  inhibition: 57.3%

## Cc1nc2c(c(=O)n1Cc1ccco1)c1nc3ccccc3nc1n2Cc1ccccc1
  inhibition: 51.6% (active)
Retest duplicate average
  inhibition: 50.7%

## Cc1cc(C)c(C#N)c(SCc2[nH]nc3c2C(c2ccccc2)C(C#N)=C(N)O3)n1 (centres undefined)
  inhibition: -0.2% (inactive)

## Cc1cc(=O)[nH]c2nnnn12
  inhibition: -4.2% (inactive)

## COc1ccc(-c2cc3ccc(OCc4nn[nH]n4)cc3oc2=O)cc1
  inhibition: 16.9% (inactive)

## CN(C)C(=O)c1nc2ccc(Cl)cn2c1CN1CCN(c2ncccn2)CC1
  inhibition: 0.6% (inactive)

## COc1ccc(CCN=C2SCC(=O)N2Cc2ccccc2)cc1OC
  inhibition: -0.6% (inactive)

## COc1cc(/C=N/NC(=S)Nc2cccnc2)cc(OC)c1O
  inhibition: 3% (inactive)

## CC(C)n1c(-c2ccncc2)n[nH]c1=S
  inhibition: -1.2% (inactive)

## CCCCCCCN=C(C)c1ccccc1O
  inhibition: -0.5% (inactive)

## COCCC(=O)Nc1ccc2c(c1)CN(C(=O)CCOC)CC2
  inhibition: -1% (inactive)

## Cc1cccn2c(=O)c3cc(C#N)c(=O)n(CCCN4CCOCC4)c3nc12
  inhibition: 61.6% (active)
Retest duplicate average
  inhibition: 71.6%

## CC(C)N1C(=S)SC(C)(C)C1n1oc(=O)n(-c2ccc(Cl)c(Cl)c2)c1=O (centres undefined)
  inhibition: 4.2% (inactive)

## O=c1[nH]c(=S)[nH]c2[nH]c(=S)[nH]c12
  inhibition: 45.1% (inactive)

## COc1ccc(CCNC(=O)c2ccco2)cc1
  inhibition: -1.4% (inactive)

## CN1C(=O)/C(=C/C=C2\SCCN2C)OC1=S
  inhibition: 84.2% (active)
Retest duplicate average
  inhibition: 79.9%

## COc1ccc(-c2nn(C)c(=O)c3ccccc23)cc1CNC(=O)C1CCCCC1
  inhibition: -3.9% (inactive)

## CN(C)c1nc(N)nc(Cn2nnc(-c3ccc(C(F)(F)F)cc3)n2)n1
  inhibition: 1.3% (inactive)

## CCN(CC)c1ccc2cc(C(N)=O)/c(=N\NC(=O)c3ccncc3)oc2c1
  inhibition: -128% (inactive)

## CCOC(=O)c1c(Cc2ccc(Cl)cc2)c[nH]c1C
  inhibition: -2.1% (inactive)

## COc1cccc2sc(NNC(=O)c3nc4ccccc4s3)nc12
  inhibition: 3.6% (inactive)

## Cc1cc(C)c2nc3nc(C)cc(C)c3c(N)c2c1
  inhibition: 60.1% (active)
Retest duplicate average
  inhibition: 71.5%

## COCC(C)OC(=O)c1c(N)n(CCCN2CCOCC2)c2nc3ccccc3nc12 (centres undefined)
  inhibition: 109% (active)
Retest duplicate average
  inhibition: 129%

## O=C(NCc1ccco1)c1cccn2c(=O)c3c4c(sc3nc12)CCCC4
  inhibition: 0.4% (inactive)

## C=CCN(CC=C)C(=O)COC(=O)c1n[nH]c2ccccc12
  inhibition: -3% (inactive)

## COCCCn1c2nc3ccccc3nc2c2c(=O)n(Cc3ccc(Cl)cc3)c(C)nc21
  inhibition: 7.3% (inactive)

## CCCN(CC(=O)Nc1ccc(OC)c(OC)c1)CC(=O)Nc1ccc(F)c(F)c1F
  inhibition: -1.9% (inactive)

## CCOc1ccc2cc(C#N)c(SCC(=O)OC)nc2c1
  inhibition: -89.9% (inactive)

## C#CCNC(=O)C1=C[C@@H](c2ccccc2)[C@H](CCCO)[C@@H](OCC)O1
  inhibition: 1.4% (inactive)

## O=C1CC2(CC(c3ccc(Cl)cc3)=NO2)C(=O)N1c1ccccc1 (centres undefined)
  inhibition: 2.6% (inactive)

## CCCn1c(=NC(C)=O)c(C(=O)OCC)cc2c(=O)n3ccccc3nc21
  inhibition: 58.9% (active)
Retest duplicate average
  inhibition: 115%

## C/C(N)=C(/C#N)C(=O)COC(=O)C1CCN(C(=O)c2ccc(Cl)cc2)CC1
  inhibition: 0.8% (inactive)

## COCc1cc(=O)oc2cc(NS(=O)(=O)c3ccc(C)cc3)ccc12
  inhibition: 80.2% (active)
Retest duplicate average
  inhibition: 71.8%

## CCOC(=O)Cc1csc(SCc2cc(=O)oc3cc(O)ccc23)n1
  inhibition: 121% (active)
Retest duplicate average
  inhibition: 114%

## CC1CC(C)CN(S(=O)(=O)c2cccc(C(=O)N3C(=O)c4cccc(N)c4C3=O)c2)C1 (centres undefined)
  inhibition: 61.6% (active)
Retest duplicate average
  inhibition: 72.9%

## Cc1ccc(Cl)cc1NC(=O)c1ccccn1
  inhibition: -0.3% (inactive)

## CC(=O)c1cc(C#N)c(SCC(=O)Nc2nccs2)nc1C
  inhibition: -3.8% (inactive)

## Cc1cc(=O)oc2c(C(=O)c3ccccc3)c(OCC(N)=O)ccc12
  inhibition: -4.4% (inactive)

## CC/C(=N\NC(=O)c1ccccc1Cl)c1ccc(Br)s1
  inhibition: -0.6% (inactive)

## COc1ccc(C2/C=C\CN(S(=O)(=O)c3cccs3)CC(=O)N2Cc2ccc(F)cc2)cc1 (centres undefined)
  inhibition: 2.2% (inactive)

## O=C(CN1CCN(S(=O)(=O)/C=C/c2ccccc2)CC1)Nc1ccc(N2CCOCC2)cc1
  inhibition: 1.4% (inactive)
